In PubChem BioAssay AID1159580 (chemical genetic matrix, 2015):
Out of some 5,500 compounds screened, about 2,000 (36%) were called active. About 18% were inconclusive and are not listed. No stated cut-off is given here; in the data, active means normalized growth mostly below about 0.91 (no sharp cut-off); inconclusive means no clear call, values can overlap the other calls; inactive means mostly above about 0.92. This is one part of the list.

Assay: chemical genetic growth profiling, strain panel (AID 1159580);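 further: tested at 20 µM; growth read once vehicle control cultures reached saturation at 30 °C; 1 = growth at the plate median or of vehicle wells; lower values mean less growth of the strain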
Conditions: S. cerevisiae deletion strains, growth OD

Measured: normalized growth

CN(C)CC[C@@H](c1ccc(Br)cc1)c1ccccn1
inactive: locus YAL040C, strain CLN3, hits give low values 1.05 | locus YCL061C, strain MRC1 (second series), hits give low values 0.993 | locus YDR363W, strain ESC2, hits give low values 0.97 | locus YER002W, strain NOP16, hits give low values 0.99 | locus YGR078C, strain PAC10, hits give low values 0.991 | locus YMR307W, strain GAS1, hits give low values 1.01 | locus YNL128W, strain TEP1, hits give low values 0.984 | locus YNL175C, strain NOP13, hits give low values 0.988 | locus YNL197C, strain WHI3, hits give low values 0.928 | locus YNL224C, strain SQS1, hits give low values 0.985 | locus YNL322C, strain KRE1, hits give low values 0.983 | locus YOR083W, strain WHI5 (second series), hits give low values 0.912 | locus YPL055C, strain LGE1, hits give low values 1
